ADAM17 inh: inhibits human ADAM17; hit rate 0.83% among 370,000; recombinant ADAM17, EDANS/DABCYL FRET peptide cleavage; P78536; inhibition, % at 6.95 µM; AID 720648;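 active = inhibition above the mean of compounds lying between control limits plus 3 SD, set per campaign, cut at about 8.5% in these data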;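 also: 0% = DMSO-only wells as the low control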
ADAM10 inh: ADAM10 inhibition, QFRET primary screen | recombinant ADAM10, EDANS/DABCYL FRET peptide cleavage, 3 h | inhibition, % at 7 µM | hit rate 0.62% among 370,000 | AID 720582;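 active = inhibition above a per-campaign cutoff equal to the mean of compounds falling between control-based bounds plus 3 SD, cut at about 20% in these data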;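 also: 0% = DMSO wells while the 100% control is not disclosed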
HGIII-sPLA2 inh: Blocks human group III sPLA2 activity. Q9NZ20. inhibition, % at 12.2 µM. hit rate 0.56% among 370,000. QFRET BODIPY PC-A2 liposome hydrolysis, fluorescence;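 active = inhibition above mean plus 3 SD of compounds lying within the high and low control bounds, cut at about 19% in these data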;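 also: 0% = median of test compound wells and 100% = no enzyme DMSO wells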
Target sequence (Q9NZ20 whole entry, looked up): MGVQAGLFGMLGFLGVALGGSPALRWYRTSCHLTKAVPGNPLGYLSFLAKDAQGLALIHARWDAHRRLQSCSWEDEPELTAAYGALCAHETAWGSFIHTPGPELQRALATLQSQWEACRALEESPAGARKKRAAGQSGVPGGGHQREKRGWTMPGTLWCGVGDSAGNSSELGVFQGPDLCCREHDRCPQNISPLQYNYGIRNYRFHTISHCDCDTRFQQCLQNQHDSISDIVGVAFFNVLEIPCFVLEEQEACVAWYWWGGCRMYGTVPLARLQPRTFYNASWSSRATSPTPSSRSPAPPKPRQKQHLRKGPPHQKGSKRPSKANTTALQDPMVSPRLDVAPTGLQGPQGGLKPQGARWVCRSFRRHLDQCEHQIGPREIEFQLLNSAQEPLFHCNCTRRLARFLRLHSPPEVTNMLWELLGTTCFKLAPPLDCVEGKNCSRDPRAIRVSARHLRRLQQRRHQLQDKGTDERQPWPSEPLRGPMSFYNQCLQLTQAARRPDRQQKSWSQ
NRP1-CendR mod: NRP-1/CendR interaction modulation; inhibition, % at 25 µM; O14786; hit rate 0.85% among 360,000; FAM-RPARPAR peptide binding to NRP-1, fluorescence polarization;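 active = inhibition or corrected inhibition above about 18%, plus a signal ratio from 0.5 to 1.5, limit read from the data, passing the limit was not always enough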
KLK7 zymogen act: activates the human kallikrein-7 zymogen; activation, % at 7 µM; purified proKLK7, EDANS-DABCYL substrate fluorescence; 100% is mature enzyme control, 0% vehicle; hit rate 0.9% among 370,000; P49862;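 active = activation above the mean of all tested compounds plus 3 SD, computed per campaign excluding outliers beyond control limits, cut at about 13% in these data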
* hit, by the source's call; . = no result shown; ! = a repeat was not active. An excerpt weighted towards active compounds, which were near 3.4% of everything screened.

SMILES | ADAM17 inh | ADAM10 inh | HGIII-sPLA2 inh | NRP1-CendR mod | KLK7 zymogen act
CCn1c(SCc2ccccc2Cl)nnc1-c1ccccc1OC | 2 | -9 | 8 | . | 0
COC(=O)[C@]12CCCCC=C1N(Cc1ccc(OC)cc1)C(=O)[C@@H]2CC(=O)NCc1ccccc1 | -3 | 0 | -6 | . | 0
CC(=O)N[C@@H]1C[C@@H]2O[C@@H](CO)CC[C@@H]2O[C@@H]1CCc1ccc(C#CC2(O)CCCC2)cc1 | -2 | -1 | -3 | . | 0
Cc1cnc(C(=O)OCC(=O)N2CCC(C)CC2)cn1 | -6 | -10 | 1 | 23* | 0
O=C(NC1CCCCN(Cc2ccc(Cl)cc2)C1=O)c1cccc2nsnc12 (stereo unspecified) | -2 | 7 | -6 | . | -1
O=C(NNC(=S)NC(=O)c1ccco1)c1ccc(F)cc1 | 1 | 7 | 7 | 2 | 0
CCOC(=O)c1ccc(-c2c(-c3cc(OC)c(OC)c(OC)c3)noc2C)cc1F | -3 | 11 | -4 | 25* | 0
COC(=O)c1ccc2c(c1)c(-c1ccccc1)c(-c1ccccc1)n2C | -7 | -25 | 9 | 32* | 0
CC1(C)OC(=O)C=C[C@]2(C)[C@H]3CC[C@@]4(C)[C@H](C(=O)O)OC(=O)[C@H]5O[C@]54[C@]3(C)C(=O)C[C@@H]12 | 1 | 6 | 0 | 22* | 0
COc1ccc(NS(=O)(=O)c2cccc(C(=O)N/N=C(/C)c3ccc(-n4ccnc4)cc3)c2)cc1 | -3 | -16 | 4 | -7 | -1
Cc1nn(C)c2nc(-c3cccs3)cc(C(F)(F)F)c12 | -8 | -21 | 3 | -12 | -3
CCOc1ccc(C(=O)NCc2cccnc2)cc1[N+](=O)[O-] | -1 | -4 | 3 | 22* | 1
OCC[C@@H]1C[C@@H](O)[C@H](O)[C@@]2(CCCc3ccccc3O2)O1 | -1 | 1 | -7 | 25* | 0
O=C(COC(=O)c1ccc(N2CCCC2=O)cc1)c1ccccc1 | -1 | 1 | 4 | 28* | 1
COC(=O)C1CN(Cc2ccccc2)CCS(=O)(=O)N1Cc1cn(Cc2ccc(Cl)cc2)nn1 (stereo unspecified) | -1 | -7 | 7 | . | 0
Cc1c2cc[n+](CCN3CCCCC3)cc2c(C)c2c1[nH]c1ccc(O)cc12 | . | . | . | 34* | .
COc1cc(OC)cc(C(=O)NNc2nc3cc4c(cc3s2)OCO4)c1 | -7 | -16 | 18 | -8 | 2
O=C(CSc1cccc2cccnc12)OCC(=O)c1ccccc1 | -65 | -222 | -30 | 0 | 73*
Cn1c(=O)c2c(c3ccccc31)OC(C)(C)C=C2 | -11 | -55 | 0 | . | 1
COc1ccccc1N(C)S(=O)(=O)c1ccc(C(=O)Nc2cccc(Br)c2)cc1 | 8 | 12 | -14 | 27* | -1
COC(=O)c1cccc(Cn2ccc3ccc(-c4ccc5ccn(C(=O)C6CCC6)c5c4)cc32)c1 | -13 | -68 | -5 | . | -13
O=C(O)c1[nH]c2ccc([N+](=O)[O-])cc2c1-c1ccccc1 | -6 | -7 | 3 | 6 | 0
O=C(Nc1ccnn1C1CCN(C(=O)c2c(F)cccc2F)CC1)C1CC1 | 0 | -8 | 7 | 25* | 0
COc1ccc(S(=O)(=O)N2CCN(Cc3cccc([N+](=O)[O-])c3)CC2)cc1 | 0 | 5 | 2 | 20* | 0
CCCCCCCCN1CCS(=O)(=O)N(Cc2ccc(F)cc2)C(C(=O)OC)C1 (stereo unspecified) | 1 | 2 | 1 | . | 1
SMILES | ADAM17 inh | ADAM10 inh | HGIII-sPLA2 inh | NRP1-CendR mod | KLK7 zymogen act
COc1ccc2c(c1)OC[C@H]1[C@H]2N2C(=O)c3ccc(C)cc3NC(=O)[C@@]2(C)[C@H]1c1ccccc1 | 9.6* | 16 | 40* | 1 | -1
CCCCC1CCC(C(=O)NC2CCS(=O)(=O)C2)CC1 (stereo unspecified) | -4 | -5 | 10 | 38* | 0
CN(CC(=O)Nc1ccccc1Cl)C(=O)C1CSC2(C)CCC(=O)N12 (stereo unspecified) | -4 | -3 | 3 | 21* | 1
CCc1csc(N2[C@H](CN(CCOC)S(=O)(=O)c3ccccc3[N+](=O)[O-])[C@H](c3ccccc3)[C@@H]2CO)n1 | 2 | 4 | 1 | . | 0
CCOc1ccc(OCC)c(NC(=O)C2CCN(S(=O)(=O)c3cnc[nH]3)CC2)c1 | -1 | 3 | -23 | 21* | 0
OC(CN1CCN(c2ccccc2)CC1)Cn1c2ccccc2c2ccccc21 (stereo unspecified) | -5 | -2 | 5 | 25* | 1
COC(=O)Cc1ccc(NC(=S)NCCSc2ccc(C)cc2)cc1 | 2 | -2 | -26 | 29* | 0
COC(=O)[C@H](CCSC)NC(=O)Nc1ccc(OC)c(Cl)c1 | -5 | -5 | 5 | 24* | 0
COC(=O)C(NC(=O)CCC(=O)N[C@@H](C(=O)OC)c1ccccc1)c1ccccc1 (stereo partly specified) | -1 | 2 | 0 | 25* | 1
CCOc1ccc(OCC(=O)Nc2ccc(N3CCCCC3)cc2)cc1 | -2 | -14 | 13 | 4 | 0
O=C1CCC[C@H]2Cc3nc4ccccc4cc3C[C@]23CCCN13 | -1 | -1 | -2 | . | .
O=C(O)c1cn(Cc2ccccc2)c2ccc(Cl)cc2c1=O | -3 | 1 | 1 | 23* | 0
COc1ccc(CC(=O)NCc2n[nH]c(=S)n2-c2ccc(F)cc2)cc1 | 0 | 0 | 3 | 1 | 0
C=CCN1[C@H](CO)[C@H](c2ccc(C#CC3(O)CCCC3)cc2)[C@@H]1C#N | 1 | -6 | -4 | . | 1
O=C(O)c1cc2nc(-c3cccs3)cc(C(F)(F)F)n2n1 | -39 | -138 | 2 | 29* | 2
CCOC(=O)N(C)[C@H]1C[C@H]2c3[nH]c4c(-c5ccc6c(c5)OCO6)cccc4c3CCN2C(=O)[C@H]1[C@H](C)O | -2 | -6 | -42 | . | 1
O=C(O)C1CCN(C(=O)c2ccc(Cl)cc2)CC1 | -4 | -3 | 4 | 25* | 0
O=C(NCc1ccccn1)c1ccc(NS(=O)(=O)c2ccccc2)cc1 | 1 | -5 | 0 | 22* | 1
COc1cc(C(=O)COC(=O)c2ccc([N+](=O)[O-])o2)cc(OC)c1OC | -4 | -14 | 5 | 21* | 1
O=C(NCCc1ccccc1)OCc1cn(-c2ccc(Cl)cc2)nn1 | -1 | 8 | 5 | . | 0
NC(=O)c1ccccc1NCC(=O)c1ccc(F)cc1 | -158 | -364 | 21* | -12 | 3
Nc1cc(S(=O)(=O)O)cc([N+](=O)[O-])c1O | -1 | 2 | 2 | 28* | 0
COCCCN1C(=O)c2[nH]nc(-c3cc(C)cc(C)c3O)c2C1c1ccc(O)c(OC)c1 (stereo unspecified) | 2 | 4 | -35 | -6 | -1
NC(=O)C1CCCN(C(=O)CCCNC(=O)c2ccc(Cl)cc2)C1 (stereo unspecified) | 0 | -1 | 0 | 28* | 0

Source: PubChem BioAssay (several laboratories)
